# Results from PubChem BioAssay (NCATS).
# Where “and” joins values, the source holds several entries; their conditions need not be identical. Equal values may be shown once. Results filed as inconclusive are left out. A call without a number means that no potency is given here. The source holds several records for some structures; these can differ, active in one and inactive in another. Calls of active or inactive are those of the source. Calls come from the whole dose curve; as a rule, active = well fitted curve in the direction sought with a large enough effect; inconclusive = small, poorly fitted or top-dose-only effect, or another doubt; inactive = no such curve, though single readings can be large; an effect the other way counts as inactive or inconclusive.
# Columns and labels:
# [1] = Viability qHTS for spleen associated tyrosine kinase inhibitor (SYKi) drug resistant MV4-11 cells (AID 1963824); settings: SYKi-resistant MV4-11 viability, CellTiter-Glo, 72 h; series mostly up to 45 µM; note: nearly all actives have a fitted effect of over 35% in size
# Summary of the method: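 SYK-inhibitor-resistant MV4-11 AML cells were seeded at 500 per well onto compound and cultured 72 hours (37 °C, 5% CO2). CellTiter-Glo was then added, and after 10 min at room temperature, luminescence gave viability.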
# [2] = Quantitative highthroughput screen to assess conditional lethalithy of NOMO1 cells grown in RPMI1640 with untreated serum (RPMI+s) (AID 1963876); settings: NOMO1 AML cells in RPMI+serum, CellTiter-Glo viability, 48 h; series mostly up to 45.8 µM; note: nearly all actives have a fitted effect of over 35% in size
# Summary of the method: (§1)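 Each medium arm—HPLM with 10% dialyzed FBS, or RPMI1640 with 5 mM glucose and 10% untreated or dialyzed FBS—was screened against an 11-point, 3-fold compound titration for 48 h at 37 °C, with CellTiter-Glo luminescence as endpoint.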
# [3] = Quantitative highthroughput screen to assess conditional lethalithy of NOMO1 cells grown in RPMI1640 with dialyzed fetal bovine serum (RPMI+ds) (AID 1963877); settings: NOMO1 in RPMI+dialyzed FBS viability, ATP luminescence, 48 h; series mostly up to 45.8 µM; note: nearly all actives have a fitted effect of over 30% in size
# Summary of the method: as §1
# [4] = Quantitative highthroughput screen to assess conditional lethalithy of NOMO1 cells grown in Human Plasma-Like Medium with dialyzed fetal bovine serum (HPLM+ds) (AID 1963878); settings: NOMO1 AML cells in HPLM+ds, CellTiter-Glo viability, 48 h; series mostly up to 45.8 µM; note: nearly all actives have a fitted effect of over 35% in size
# Summary of the method: as §1
# [5] = Quantitative highthroughput screen to assess conditional lethalithy of P12 Ichikawa cells grown in RPMI1640 with untreated serum (RPMI+s) (AID 1963881); settings: ATP luminescence, 48 h; Potency: viability; series mostly up to 45.8 µM; note: nearly all actives have a fitted effect of over 35% in size
# Summary of the method: as §1
# [6] = Quantitative highthroughput screen to assess conditional lethalithy of SEM cells grown in Human Plasma-Like Medium with dialyzed fetal bovine serum (HPLM+ds) (AID 1963882); settings: SEM B-ALL cells in HPLM+ds, CellTiter-Glo viability, 48 h; series mostly up to 45.8 µM; note: nearly all actives have a fitted effect of over 35% in size
# Summary of the method: as §1
# [7] = Quantitative highthroughput screen to assess conditional lethalithy of SEM cells grown in RPMI1640 with unreated serum (RPMI+s) (AID 1963883); settings: SEM B-ALL cells, CellTiter-Glo viability, 48 h; series mostly up to 45.8 µM; note: nearly all actives have a fitted effect of over 35% in size
# Summary of the method: as §1
# [8] = Quantitative highthroughput screen to assess conditional lethalithy of SEM cells grown in RPMI1640 with dialyzed fetal bovine serum (RPMI+ds) (AID 1963884); settings: SEM B-ALL cells, RPMI+dialyzed FBS, CellTiter-Glo viability, 48 h; series mostly up to 45.8 µM; note: nearly all actives have a fitted effect of over 35% in size
# Summary of the method: as §1
# [9] = Cellular viability qHTS for adrenocortical cancer (ACC) cell line SW-13 (AID 1963989); settings: SW-13 ACC cells viability, CellTiter-Glo, 48 h; activity (max response): stronger effect = lower value; note: nearly all actives have a fitted effect of over 65% in size;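 for activity (max response): cells grown in serum-free medium with ITS supplement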
# Summary of the method: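 SW-13 cells in ITS-supplemented serum-free DMEM were plated overnight, then exposed for 48 h at 37C to compound titrations (up to 46 uM final). Viability was read by CellTiter-Glo luminescence; four-parameter logistic fits gave IC50 and efficacy.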
# [10] = Cellular viability qHTS for adrenocortical cancer (ACC) cell line NCI-H295R (AID 1963990); settings: CellTiter-Glo ATP luminescence, 48 h; series mostly up to 46.1 µM; note: nearly all actives have a fitted effect of over 60% in size
# Summary of the method: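 Luminescent ATP read-out (CellTiter-Glo, 20 min RT) after 48 h drug exposure of NCI-H295R cells; a titration up to 46 uM final. Data normalized to doxorubicin (100% inhibition) and DMSO (0%); 4-parameter fit gives IC50, max response.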
# [11] = Quantitative highthroughput screen to assess conditional lethalithy of P12 Ichikawa cells grown in Human Plasma-Like Medium with dialyzed fetal bovine serum (HPLM+ds) (AID 1963879); settings: ATP luminescence, 48 h; Potency: viability; series mostly up to 45.8 µM; note: nearly all actives have a fitted effect of over 35% in size
# Summary of the method: as §1
# [12] = Quantitative highthroughput screen to assess conditional lethalithy of P12 Ichikawa cells grown in RPMI1640 with dialyzed fetal bovine serum (RPMI+ds) (AID 1963880); settings: ATP luminescence, 48 h; Potency: P12-Ichikawa viability; series mostly up to 45.8 µM; note: nearly all actives have a fitted effect of over 35% in size
# Summary of the method: as §1
# Potency is the fitted concentration of half-maximal effect.
Compound,Potency [1],Potency [2],Potency [3],Potency [4],Potency [5],Potency [6],Potency [7],Potency [8],Potency [9],Potency [10],Potency [11],Potency [12],activity (max response) [9]
O=C1C(Cl)=C(NCCN2CCOCC2)C(=O)c2ncccc21,2.09 µM (active),10.5 µM (active),9.35 µM (active),14.8 µM (active),23.5 µM (active),10.5 µM (active),4.69 µM (active),7.43 µM (active),3.55 µM (active),3.98 µM (active),,,
NC(=O)c1ccc(N(C(N)=O)c2c(F)cccc2F)nc1-c1ccc(F)cc1F,10.3 µM (active) and inactive,inactive,inactive,inactive,,,inactive,,,inactive,inactive,inactive,-4.37% (inactive)
CC1Cc2ccccc2N1NC(=O)c1ccc(Cl)c(S(N)(=O)=O)c1 (configuration not stated),inactive,inactive,inactive,inactive,inactive,inactive,inactive,inactive,,inactive,,inactive,9.73% (inactive) and 7.78% (inactive)
Nc1nccc(-c2ccc3noc(-c4ccc(Cl)cc4)c3c2)n1,8.33 µM (active),inactive,inactive,inactive,inactive,inactive,inactive,inactive,,inactive,inactive,,-6.01% (inactive)
NC(CO)C(=O)NNCc1ccc(O)c(O)c1O (configuration not stated),23.5 µM (active),inactive,inactive,inactive,26.4 µM (active),inactive,,,,,,,
Cc1ccc(-n2nc(C(C)(C)C)cc2NC(=O)Nc2ccc(OCCN3CCOCC3)c3ccccc23)cc1,2.59 µM (active),inactive,inactive,inactive,,10.5 µM (active),0.132 µM (active),9.35 µM (active),,inactive,inactive,inactive,-16.6% (inactive)
O=C(Nc1cc2cc[nH]c2cn1)c1ccccc1,9.2 µM (active),5.9 µM (active),13.2 µM (active),3.32 µM (active),,3.72 µM (active),2.96 µM (active),3.32 µM (active),,,2.96 µM (active),,
C[C@H](c1ccc(F)cc1CCCC(=O)O)N(c1cc(F)ccc1F)S(=O)(=O)c1ccc(Cl)cc1,18.6 µM (active),inactive,inactive,inactive,,,,,,inactive,inactive,inactive,-23.1% (inactive)
Cc1c(OCC(F)(F)F)ccnc1CS(=O)c1nc2ccccc2[nH]1 (configuration not stated),16.6 µM (active),inactive,inactive,inactive,inactive,inactive,inactive,inactive,,inactive,inactive,,
CC(C)c1ccccc1Cc1cc(C(=O)Nc2ccc(S(=O)(=O)c3ccccc3C(C)(C)C)cc2)c(O)c(O)c1O,7.42 µM (active),inactive,inactive,,inactive,inactive,inactive,,,,inactive,inactive,
CO[C@H]1C[C@@H]2CC[C@@H](C)[C@@](O)(O2)C(=O)C(=O)N2CCCC[C@@H]2C(=O)O[C@H]([C@@H](C)C[C@@H]2CC[C@H](O)[C@H](OC)C2)CC(=O)[C@H](C)C=C(C)[C@@H](O)[C@@H](OC)C(=O)[C@H](C)C[C@H](C)C=CC=CC=C1C,10.5 µM (active),inactive,inactive,inactive,,,,,,28.2 µM (active),,,
COc1c2occc2cc2ccc(=O)oc12,inactive,inactive,inactive,inactive,,,inactive,inactive,,inactive,,7.43 µM (active),8.25% (inactive) and 3.48% (inactive)
COCCOc1ccc2c(c1)ncn2-c1ccc2cccc(N3CCC(N)CC3)c2n1,11.6 nM (active) and 16.6 nM (active),18.7 µM (active),18.7 µM (active),14.8 µM (active),,,0.0935 µM (active),0.0264 µM (active),25.1 µM (active),12.6 µM (active),,,
CO[C@H]1C=CO[C@@]2(C)Oc3c(C)c(O)c4c(O)c(c5c(c4c3C2=O)NC2(CCN(CC(C)C)CC2)N=5)=NC(=O)C(C)=CC=C[C@H](C)[C@H](O)[C@@H](C)[C@@H](O)[C@@H](C)[C@H](OC(C)=O)[C@H]1C,18.4 µM (active),inactive,inactive,,inactive,inactive,inactive,inactive,,,inactive,inactive,
Cc1ccccc1C(=O)Nc1ccc(C(=O)N2CCCC(O)c3cc(Cl)ccc32)c(C)c1 (configuration not stated),20.9 µM (active),inactive,inactive,inactive,inactive,inactive,inactive,inactive,,16.4 µM (active),,inactive,
CCOc1cc(C(C)(C)C)ccc1C1=N[C@@](C)(c2ccc(Cl)cc2)[C@@](C)(c2ccc(Cl)cc2)N1C(=O)N1CCN(CC(=O)N2CCOCC2)CC1,11.5 µM (active),inactive,inactive,,inactive,inactive,6.6 µM (active),5.88 µM (active),,,inactive,inactive,
